From PubChem BioAssay (EPA / NIEHS)
Active and inactive are the calls of the source. How the source made its calls: active means hit-call score of the fitted dose curve at least 0.9, where 1 is the maximum; inactive means score below 0.9.

Legend:
[1] = APR_HepG2_CellLoss_72hr: Apredica 72-hour HepG2 Assay for Cell Loss (AID 2282915); details: high-content imaging
Outline: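 Cell number comes from Hoechst 33342-labelled nuclei, imaged at 20x after 3.7% formaldehyde fixation. Dosing was 0.39–200 uM, ten concentrations in duplicate, 0.5% DMSO final, for 72 h. Bidirectional fit relative to DMSO baseline.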

[2] = APR_HepG2_P-H2AX_72hr: Apredica 72-hour HepG2 Assay for H2AX Phosphorylation (AID 2282916); details: imaging, actives raise or lower the signal;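 further: phospho-histone H2A.x immunostain intensity per cell marking DNA damage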
Outline: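 HepG2 cells treated 72 h at 0.39–200 uM, 0.5% DMSO final, duplicates. Formaldehyde-fixed, Triton-permeabilised, immunostained for phospho-H2A.x with Hoechst; fluorescence imaged at 20x, bidirectional fit versus DMSO.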

[3] = APR_HepG2_MitoMembPot_72hr: Apredica 72-hour HepG2 Assay for Mitochondrial Membrane Potential (AID 2282917); details: imaging, actives raise or lower the signal
Outline: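 Membrane potential read by MitoTracker Red CMXRos (250 nM, 30 min, pre-fixation) fluorescence imaging of HepG2 after 72 hr exposure. Ten concentrations, 0.39–200 uM, duplicate wells, 0.5% DMSO; fitted in both directions against DMSO baseline.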

[4] = APR_HepG2_MitoticArrest_72hr: Apredica 72-hour HepG2 Assay for Mitotic Arrest (AID 2282918); details: high-content imaging, actives raise or lower the signal
Outline: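 Using high-content imaging of fixed HepG2 cells, phospho-histone H3 signal was measured following a 72 hr incubation with ten-point compound dilutions up to 200 uM. DMSO served as the negative control and baseline for bidirectional curve fitting.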

[5] = APR_HepG2_MicrotubuleCSK_72hr: Apredica 72-hour HepG2 Assay for Microtubule CSK Stabilty (AID 2282919); details: HepG2 microtubule cytoskeleton, high-content imaging, actives raise or lower the signal
Outline: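 Read-out is tubulin fluorescence intensity from high-content imaging of HepG2 cells, with nuclei identified by Hoechst 33342. Treatment lasts 72 h at 0.39–200 uM, and curves are fitted bidirectionally against the DMSO negative control.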

[6] = APR_HepG2_P-H2AX_24hr: Apredica 24-hour HepG2 Assay for H2AX Phosphorylation (AID 2282920); details: high-content imaging, actives raise or lower the signal
Outline: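 Human HepG2 liver cells, treated 24 hr with test chemicals (0.39–200 uM, final DMSO 0.5% v/v), are fixed and co-stained for phospho-H2A.x and c-Jun with Hoechst. Imaged intensity is fitted in both directions against DMSO controls.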

[7] = APR_HepG2_StressKinase_72hr: Apredica 72-hour HepG2 Assay for Stress Kinase (AID 2282921); details: HepG2 stress kinase (phospho-c-Jun) imaging, actives raise or lower the signal
Outline: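 HepG2 cells treated 72 hr with 0.39–200 uM compound, 0.5% v/v DMSO, duplicate wells. After formaldehyde fixation and Triton permeabilization, stained with anti-phospho-c-Jun (1:500) and Cy3 secondary, imaged at 20x. Fitted in both directions against DMSO.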

[8] = APR_HepG2_StressKinase_24hr: Apredica 24-hour HepG2 Assay for Stress Kinase (AID 2282922); details: HepG2 stress kinase (phospho-c-Jun) imaging, actives raise or lower the signal
Outline: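 HepG2, 24 hr dosing, 0.39–200 uM in duplicate, 0.5% DMSO; formaldehyde fix (3.7%), 0.5% Triton X-100; anti-phospho-c-Jun + Cy3 secondary, Hoechst counterstain; ArrayScan imaging; bidirectional curve fit vs DMSO baseline.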

[9] = APR_HepG2_p53Act_72hr: Apredica 72-hour HepG2 Assay for p53 Activation (AID 2282923); details: high-content imaging, actives raise or lower the signal;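 further: average cellular p53 protein immunofluorescence intensity in HepG2 cells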
Outline: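 HepG2 cells exposed 72 h to 0.39–200 uM in 0.5% DMSO, duplicates. Fixed, permeabilized cells immunostained for p53 (Cy5) with Hoechst; imaged at 20x, fluorescence analyzed bidirectionally against DMSO.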

[10] = ATG_CMV_CIS: Attagene CIS-FACTORIAL HepG2 Assay for human CMV (Internal Marker) (AID 2282928); details: HepG2 CMV promoter reporter, transcription factor profiling; actives raise or lower the signal;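 further: endpoint acts as a background internal control marker rather than a target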
Outline: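 HepG2 cells transiently transfected with multiple cis-regulated reporter units; 24 h compound exposure. Reporter mRNA quantified by RT-PCR, 6-FAM primer-extension labeling, HpaI digestion and capillary electrophoresis; bidirectional fitting against DMSO baseline.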

[11] = ATG_DR4_LXR_CIS: Attagene CIS-FACTORIAL HepG2 Assay for human Liver X Receptor (LXR), DR4 submotif (AID 2282929); details: HepG2 Attagene DR4 cis-reporter, mRNA transcription; actives raise or lower the signal
Outline: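 After transient transfection with multiplexed cis-promoter reporter units, HepG2 cells received test chemicals for 24 h. Reporter mRNA induction, detected by fluorescence after RT-PCR and capillary electrophoresis, was scored relative to DMSO.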

[12] = target: Aryl hydrocarbon receptor (Homo sapiens) (UniProt P35869); experiment: ATG_Ahr_CIS: Attagene CIS-FACTORIAL HepG2 Assay for human Aryl Hydrocarbon Receptor (Ahr) (AID 2282930); details: HepG2 AhR cis-factorial reporter transcription; actives raise or lower the signal
Sequence of Aryl hydrocarbon receptor (Homo sapiens) (P35869 whole entry, looked up): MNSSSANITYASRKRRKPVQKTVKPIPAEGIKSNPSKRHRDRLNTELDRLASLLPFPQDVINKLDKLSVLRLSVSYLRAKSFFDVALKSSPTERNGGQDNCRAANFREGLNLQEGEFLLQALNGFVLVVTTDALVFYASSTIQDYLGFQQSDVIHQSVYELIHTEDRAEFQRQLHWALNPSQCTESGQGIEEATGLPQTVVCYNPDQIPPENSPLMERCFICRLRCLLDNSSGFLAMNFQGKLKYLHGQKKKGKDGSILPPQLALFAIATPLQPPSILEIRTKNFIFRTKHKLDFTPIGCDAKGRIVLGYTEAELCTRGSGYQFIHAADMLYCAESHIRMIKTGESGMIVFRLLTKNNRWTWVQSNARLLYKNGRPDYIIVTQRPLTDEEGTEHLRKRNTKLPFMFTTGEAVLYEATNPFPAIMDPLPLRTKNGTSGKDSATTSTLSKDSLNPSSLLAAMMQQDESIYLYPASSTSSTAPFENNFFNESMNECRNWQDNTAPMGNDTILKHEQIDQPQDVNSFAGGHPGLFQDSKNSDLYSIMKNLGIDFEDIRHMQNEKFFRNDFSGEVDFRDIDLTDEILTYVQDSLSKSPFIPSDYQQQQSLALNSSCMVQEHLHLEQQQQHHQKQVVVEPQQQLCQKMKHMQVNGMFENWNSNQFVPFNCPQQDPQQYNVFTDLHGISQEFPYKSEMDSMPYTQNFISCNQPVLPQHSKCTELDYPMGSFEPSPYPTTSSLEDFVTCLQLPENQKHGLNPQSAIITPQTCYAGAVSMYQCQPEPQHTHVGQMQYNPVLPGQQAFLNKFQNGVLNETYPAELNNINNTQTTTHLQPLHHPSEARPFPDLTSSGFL
Outline: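 HepG2, transient MRTU (cis) transfection, 24 h exposure. RNA → cDNA → PCR → 6-FAM primer extension → HpaI 2 h 37 C → CE. Fit: bidirectional, DMSO baseline.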

[13] = ATG_AP_1_CIS: Attagene CIS-FACTORIAL HepG2 Assay for human Activator Protein 1 (AP-1) (AID 2282931); details: HepG2 Attagene cis-factorial AP-1 reporter mRNA; actives raise or lower the signal
Outline: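 After 24 h incubation with test chemical, RNA from transfected HepG2 cells was reverse-transcribed, amplified, fluorescently labelled and digested before capillary electrophoresis. Reporters were driven by cis-regulatory promoters; activity fitted bidirectionally versus DMSO.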

[14] = ATG_AP_2_CIS: Attagene CIS-FACTORIAL HepG2 Assay for human Activator Protein 2 (AP-2) (AID 2282932); details: HepG2 AP-2 cis-reporter, Attagene transcription factor profiling; actives raise or lower the signal
Outline: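 HepG2, transient MRTU transfection, cis-regulated reporters; 24 h compound exposure; RNA isolated, RT-PCR, 6-FAM labelling, HpaI digest, CE fluorescence. DMSO = negative control/baseline, bidirectional fit.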

[15] = target: Retinoic acid receptor alpha (Homo sapiens) (UniProt P10276); experiment: ATG_DR5_RAR_CIS: Attagene CIS-FACTORIAL HepG2 Assay for human Retinoic Acid Receptor Alpha (RARE), DR5 submotif (AID 2282934); details: HepG2 Attagene cis-factorial RARE DR5 reporter, mRNA; actives raise or lower the signal
Sequence of Retinoic acid receptor alpha (Homo sapiens) (P10276 whole entry, looked up): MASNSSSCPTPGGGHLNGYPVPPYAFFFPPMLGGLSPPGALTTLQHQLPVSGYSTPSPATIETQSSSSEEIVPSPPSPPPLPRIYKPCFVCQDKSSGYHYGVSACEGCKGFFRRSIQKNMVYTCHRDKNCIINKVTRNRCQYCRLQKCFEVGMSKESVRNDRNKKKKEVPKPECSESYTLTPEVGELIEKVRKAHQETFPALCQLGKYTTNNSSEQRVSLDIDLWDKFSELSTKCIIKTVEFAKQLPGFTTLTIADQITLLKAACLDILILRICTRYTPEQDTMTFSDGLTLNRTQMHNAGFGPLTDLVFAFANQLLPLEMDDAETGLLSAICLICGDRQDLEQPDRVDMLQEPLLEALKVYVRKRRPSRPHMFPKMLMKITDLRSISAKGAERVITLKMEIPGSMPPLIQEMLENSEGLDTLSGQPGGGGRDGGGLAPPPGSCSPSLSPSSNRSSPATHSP
Outline: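 HepG2, transient cis-reporter transfection, 24 h exposure. mRNA readout: RT-PCR, FAM label, HpaI cut, capillary electrophoresis. DMSO baseline, gain/loss fitting.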

[16] = ATG_CRE_CIS: Attagene CIS-FACTORIAL HepG2 Assay for human cAMP Responsive Element (CRE) binding protein 3 (AID 2282926); details: HepG2 CRE cis-reporter, Attagene multiplexed mRNA; actives raise or lower the signal
Outline: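 Transfected HepG2 were treated for 24 hours, then RNA was extracted and reporter cDNA amplified with sequence-specific primers. Labelled fragments were separated by capillary electrophoresis, and the CRE signal was fitted bidirectionally with DMSO as baseline.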

[17] = APR_HepG2_MitoMass_72hr: Apredica 72-hour HepG2 Assay for Mitochondrial Mass (AID 2282924); details: high-content imaging, actives raise or lower the signal;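 further: MitoTracker Red CMXRos stain intensity per cell imaged as mitochondrial mass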
Outline: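 HepG2, 72 hr cmpd, 10 conc 0.39–200 uM in dup, DMSO 0.5% v/v. MitoTracker Red CMXRos 250 nM 30 min pre-fix; formaldehyde 3.7% fix 30 min RT. HCS imaging, gain/loss fit vs DMSO.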

[18] = APR_HepG2_NuclearSize_72hr: Apredica 72-hour HepG2 Assay for Nuclear Size (AID 2282925); details: high-content imaging, actives raise or lower the signal
Outline: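 HepG2; cpd 0.39–200 uM, 10 conc, duplicate; 72 h; DMSO 0.5% v/v; fix 3.7% formaldehyde 30 min RT; Triton permeabilization; Hoechst 2 ug/mL; HCS imaging 20x; nuclear diameter; gain/loss fit vs DMSO.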

[19] = target: CCAAT/enhancer-binding protein beta (Homo sapiens) (UniProt P17676); experiment: ATG_C_EBP_CIS: Attagene CIS-FACTORIAL HepG2 Assay for human CCAAT/Enhancer Binding Protein (C/EBP) beta (AID 2282927); details: HepG2 Attagene cis-factorial transcription factor reporter; actives raise or lower the signal
Sequence of CCAAT/enhancer-binding protein beta (Homo sapiens) (P17676 whole entry, looked up): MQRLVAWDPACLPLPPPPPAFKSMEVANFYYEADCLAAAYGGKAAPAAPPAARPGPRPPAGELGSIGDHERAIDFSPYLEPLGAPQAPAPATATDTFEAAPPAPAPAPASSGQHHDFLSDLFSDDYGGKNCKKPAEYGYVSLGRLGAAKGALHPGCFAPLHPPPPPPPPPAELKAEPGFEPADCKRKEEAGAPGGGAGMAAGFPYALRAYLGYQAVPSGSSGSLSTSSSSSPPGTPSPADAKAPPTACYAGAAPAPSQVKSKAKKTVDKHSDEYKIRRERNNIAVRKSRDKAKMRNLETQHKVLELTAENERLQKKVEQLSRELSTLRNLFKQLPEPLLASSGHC
Outline: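 Changes in reporter mRNA, rather than exogenous chimeric receptor activity, reflect native C/EBP signalling in transfected HepG2 cells dosed for 24 h; transcripts are detected by RT-PCR and capillary electrophoresis.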

[20] = ATG_BRE_CIS: Attagene CIS-FACTORIAL HepG2 Assay for human Bone Morphogenetic Protein (BMP) Response Element (BRE) (AID 2282933); details: HepG2 BMP response element reporter, Attagene transcription factor profiling; actives raise or lower the signal
Outline: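 Fluorescence-labelled reporter cDNA fragments, separated by capillary electrophoresis, gave the signal for this component of a 52-readout multiplex. HepG2 cells were transfected, exposed to chemicals for 24 h, and compared with DMSO using bidirectional fitting.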

Measured: AC50

Nc1ccc(S(=O)(=O)c2ccc(N)cc2)cc1
not listed: [16] | [17] | [18] | [19] | [20]
inactive: all other assays above

CC(=O)OC/C=C(\C)CCC=C(C)C
not listed: [17] | [18] | [19] | [20]
inactive: all other assays above

CCCCCC(=O)O
active: [12] 82.2 µM
not listed: [16] | [20]
inactive: all other assays above

CN1CCN(Cc2cc(-c3ccc4[nH]c(=O)oc4c3)co2)[C@@H](c2ccc(F)cc2)C1
active: [1] 51.9 µM | [2] 41.5 µM | [3] 66.8 µM | [4] 27 µM | [5] 73.2 µM | [6] 62 µM | [7] 41.2 µM | [9] 54.8 µM | [11] 56.5 µM | [13] 53.9 µM
inactive: [8] | [18] | [19] | [10] | [12] | [14] | [20]

CC(=O)C(C)=CC1C(C)=CCCC1(C)C (stereo not drawn)
not listed: [17] | [19]
inactive: all other assays above

COCCOCCOC
not listed: [16] | [18]
inactive: all other assays above

Cc1cccc(Nc2cc(Cl)nc(SCC(=O)O)n2)c1C
not listed: [18] | [19]
inactive: all other assays above

Cc1ccc(Cl)cc1
not listed: [15] | [20]
inactive: all other assays above
